From PubChem BioAssay
This is a sample that favours compounds with a hit; in the whole collection about 2.4% have one here.
Pol iota inh = blocks human DNA polymerase iota activity. Q9UNA4. Pol iota fluorescent replication assay, 10 min. Potency, µM (highest dose often 115 µM), most hits filed as inhibitors. 1% of 390,000 active. AID 588590
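Pol iota at 10 nM preincubated 15 min with compounds at room temperature; reaction started with fluorescent substrate, 50 nM final. Fluorescence read kinetically at 0 and 10 min; buffer-only wells as negative control.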
WRN inhibitor = blocks human WRN helicase. Q14191. WRN helicase unwinding, fluorescent forked duplex, kinetic. Potency, µM (series often up to 114 µM), usual class: inhibitors. 0.46% of 360,000 active. AID 651768; also: nearly all actives have a fitted effect of over 55% in size
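Screening of the MLSMR collection measured strand separation of a quenched forked DNA duplex (100 nM) by 20 nM WRN with 2 mM ATP, all final. Compounds were preincubated with enzyme 15 min at room temperature.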
FEN1 inhibitor = blocks human flap endonuclease 1. Recombinant FEN1 flap cleavage, fluorescence, 15 min. Potency, µM (series often up to 114 µM), usual class: inhibitors. 0.35% of 390,000 active; also: nearly all actives have a fitted effect of over 65% in size
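FEN1 at 10 nM preincubated with compounds 15 min at room temperature, then flap DNA substrate added at 50 nM final. Signal read at 0 and 15 min; concentration-response fitted with four-parameter Hill equation.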
Pol beta inh = DNA polymerase beta (human) inhibition; P06746; Pol beta primer extension/strand displacement, fluorescence kinetic; Potency, µM (highest dose often 114 µM), hits mostly inhibitors; 1.3% of 340,000 active; AID 485314
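10 nM enzyme + cpd, 15 min RT; start with substrate 50 nM final; read 0 min and after 10 min RT. Corrected, normalized data; 4-parameter Hill curve fit.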
Pol eta inh-1 = blocks human DNA polymerase eta activity. 1.2% of 390,000 active. Potency, µM (highest dose often 114 µM), hits mostly inhibitors. recombinant Pol eta, fluorescent DNA replication assay. Q9Y253
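Pol eta (10 nM) was preincubated with compounds for 15 min at room temperature, after which fluorescent replication substrate (50 nM final) was added to start the reaction. Fluorescence was read kinetically at 0 and 10 min.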
Pol kappa inh-1 = inhibitors of human DNA polymerase kappa; Q9UBT6; purified Pol kappa, fluorescent DNA synthesis assay, 10 min; Potency, µM (top dose mostly 107 µM), most hits filed as inhibitors; 0.53% of 400,000 active
Target sequence (Q9UBT6 whole entry, looked up): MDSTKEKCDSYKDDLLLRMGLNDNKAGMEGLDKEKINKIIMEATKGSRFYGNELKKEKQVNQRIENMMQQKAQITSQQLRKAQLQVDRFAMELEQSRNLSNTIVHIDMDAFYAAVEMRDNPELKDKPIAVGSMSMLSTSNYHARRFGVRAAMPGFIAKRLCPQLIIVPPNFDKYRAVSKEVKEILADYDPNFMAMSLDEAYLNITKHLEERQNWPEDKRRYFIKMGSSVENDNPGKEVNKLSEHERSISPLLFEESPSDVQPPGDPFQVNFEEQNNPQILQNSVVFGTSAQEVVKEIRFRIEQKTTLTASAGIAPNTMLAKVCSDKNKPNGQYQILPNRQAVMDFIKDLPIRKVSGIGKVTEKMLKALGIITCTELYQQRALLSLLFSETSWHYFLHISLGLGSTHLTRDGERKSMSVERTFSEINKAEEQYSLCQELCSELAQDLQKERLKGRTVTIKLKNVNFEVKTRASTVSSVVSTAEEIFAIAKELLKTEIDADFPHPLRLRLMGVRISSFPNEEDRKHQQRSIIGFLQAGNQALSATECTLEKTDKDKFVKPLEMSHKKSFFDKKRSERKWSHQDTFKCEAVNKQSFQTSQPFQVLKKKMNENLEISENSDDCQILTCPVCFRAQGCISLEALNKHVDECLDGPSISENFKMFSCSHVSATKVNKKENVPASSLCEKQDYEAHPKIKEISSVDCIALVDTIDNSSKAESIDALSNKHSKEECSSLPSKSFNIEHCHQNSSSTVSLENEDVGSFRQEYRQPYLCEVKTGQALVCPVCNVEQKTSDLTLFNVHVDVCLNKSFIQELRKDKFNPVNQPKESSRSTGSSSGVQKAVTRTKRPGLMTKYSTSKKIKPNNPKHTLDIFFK
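Here, compound and 10 nM enzyme are combined for 15 min at room temperature; adding 50 nM substrate (final) starts DNA synthesis, tracked by fluorescence at 0 and 10 min against buffer-only wells.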
GALK confirm = galactokinase (human) inhibition, confirmation | shares compounds with Pol eta inh-1 | purified GALK, Kinase-Glo ATP depletion luminescence | Potency, µM (doses to about 115 µM), most hits filed as inhibitors | 70% of 150 active
Redox cycling = redox cycling activity in phenol red-HRP assay; shares compounds with Pol eta inh-1; Phenol red-HRP H2O2 redox cycling, absorbance 600 nm; Potency, µM (series often up to 115 µM), usual class: inhibitors; 40% of 150 active
HEK293 viability = HEK-293 cytotoxicity, GALK inhibitor secondary; shares compounds with Pol eta inh-1; HEK-293 viability, ATP luminescence (CellTiter-Glo), 24/48 h; Potency, µM (top dose mostly 46.1 µM), hits mostly inhibitors; 10% of 170 active
Pol kappa inh-2 = Pol kappa (human) inhibition, cherry-pick confirmation. shares compounds with Pol eta inh-1. purified Pol-kappa, fluorescent strand-displacement substrate. Potency, µM, usual class: inhibitors. 76% of 920 active. AID 720501
Pol eta inh-2 = Pol eta (human) inhibition, cherry-pick confirmation; shares compounds with Pol eta inh-1; Pol eta primer extension, TAMRA/BHQ fluorescence, 10 min; Potency, µM, actives largely listed as inhibitors; 64% of 2,600 active; AID 720502
A number is an active result; - = inactive; ? = inconclusive; . = no result shown; [ ] = dose if it differs, or a comment. Calls follow the shape of the dose curve; as a rule, active = well fitted curve in the direction sought with a large enough effect; inconclusive = small, poorly fitted or top-dose-only effect, or another doubt; inactive = no such curve, though single readings can be large; an effect the other way counts as inactive or inconclusive.

SMILES	Pol iota inh	WRN inhibitor	FEN1 inhibitor	Pol beta inh	Pol eta inh-1	Pol kappa inh-1	Pol eta inh-2	others
CCCCS(=O)(=O)c1nc(-c2ccc(Br)cc2)cc(-c2ccccc2)c1C#N	-	.	-	-	-	-	.
CCc1ccc(NC(=O)Nc2cn(C)c(=O)c3ccccc23)cc1	?	.	-	-	-	-	.
Cc1ccc2c(C(=O)CNc3nccs3)c[nH]c2c1	-	.	-	.	.	-	.
COc1ccc(/C=C/C(=O)O)cc1S(=O)(=O)NC1CCS(=O)(=O)C1 (stereo unspecified)	?	-[11.6 µM]	-	?	28µM	-	?	Pol kappa inh-2=67
O=C(/C=C/c1ccco1)Nc1sc2c(c1C(=O)O)CCC2	?	-[11.6 µM]	-	-	79µM	?	?
O=C(/C=C/c1ccco1)NC(=S)Nc1ccccc1N1CCOCC1	-	-	?	-	-	-	.
O=C(COC(=O)c1ccccc1C(=O)c1ccc(Cl)c([N+](=O)[O-])c1)NC1CC1	-	-	-	-	-	-	.
COc1ccccc1Nc1cc2cc(Br)ccc2c(=O)[nH]1	?	-	-	.	20µM	79.4µM	67.5
O=C(COc1ccccc1/C=C\c1[nH]c(=O)[nH]c(=O)c1[N+](=O)[O-])Nc1ccccc1	20µM	-[11.6 µM]	-	-	22.4µM	-	75.7	GALK confirm=37.5µM;Redox cycling=-;HEK293 viability=-
Cc1cnc(/C=C/c2ccc(N(C)C)cc2)cn1	-	.	?	.	.	-	.
Cn1c2ccccc2c(=O)c2c(=O)n(C3CCCCC3)c(-c3ccco3)nc21	-	-	-	-	-	-	.
N#Cc1ccc(/C=C2/C=Cc3ccccc32)cc1	-	.	-	.	.	-	.
O=C(c1ccco1)N1C2C=CC(C2)C1(C(F)(F)F)C(F)(F)F (stereo unspecified)	?	-	-	-	35.5µM	-	?
CS(=O)(=O)c1ccc(C(=O)Nc2nc(-c3ccco3)c(-c3ccco3)s2)cc1	1.58µM	44.7µM	56.2µM	.	5.01µM	3.16µM	42.6
c1cc(N2CCOCC2)ccc1-c1ccc2nncn2c1	.	-	.	.	.	.	.
O=C(/C=C\c1ccco1)NC(=S)Nc1ccccc1O	?	?	-	56.2µM	22.4µM	?	?
Clc1ccc(CN(Cc2ccccc2)C(c2cccs2)c2nnnn2C2CCCC2)cc1 (stereo unspecified)	-	-	-	-	-	-	.
COc1ccc2cc(-c3nc4ccc(C(=O)O)cc4[nH]3)c(=O)oc2c1	?	.	-	?	44.7µM	-	?	Pol kappa inh-2=21.2
O=c1[nH]n2c(=O)c3c([nH]c2c1N=Nc1cccc(Cl)c1)CCCC3	-	?	-	?	?	-	75.7
COc1ccccc1/C=C/c1nc(C#N)c(N2CCN(C)CC2)o1	-	.	-	-	-	-	.
O=C(/C=C/c1c(Cl)cccc1Cl)N1CCOCC1	-	-	-	-	-	-	.
COC1(NC(=O)c2ccccc2)C(C)=CC(=O)C=C1C	-	-	-	-	-	-	.
COc1ccccc1-c1nnc(SCC(=O)c2ccc(F)cc2)n1-c1ccccc1	?	.	-	-	-	-	.
COc1ccc(CCn2c(=S)[nH]c(=O)c3cccnc32)cc1OC	-	.	-	.	.	-	.
COc1cc(NS(=O)(=O)c2ccc(N/C=C(\C#N)c3nc4cc(Cl)ccc4o3)cc2)nc(OC)n1	-	?	-	-	35µM	-	?
SMILES	Pol iota inh	WRN inhibitor	FEN1 inhibitor	Pol beta inh	Pol eta inh-1	Pol kappa inh-1	Pol eta inh-2	others
CCCc1nn2c(=O)cc(COc3cccc(NC(=O)c4ccco4)c3)nc2s1	-	-	-	-	?	-	.
COc1ccc(/C=C/C(=O)O)cc1S(=O)(=O)NCc1ccco1	?	-	-	?	56µM	-	67
c1ccc2c(c1)OCC(c1nnc3sc(-c4cnccn4)nn13)O2 (stereo unspecified)	?	-	-	-	89µM	-	?
CCOc1cc(/C=C(/C#N)c2nc3ccccc3[nH]2)ccc1Oc1ccc([N+](=O)[O-])cn1	-	-	-	?	-	-	.
Cc1ccc(S(=O)(=O)c2nc(-c3ccco3)oc2SC(C)C)cc1	?	-	-	-	89.1µM	-	?	Pol kappa inh-2=?
NC(=S)NN=Cc1nccc2ccccc12	-	-	-	.	-	-	.
CCOc1ccc(Cc2c(C)[nH]c3ccc(C(=O)O)cc3c2=S)cc1	?	?	-	?	50µM	?	?
O=C(O)CS(=O)(=O)c1ccc(Oc2ccc(S(=O)(=O)CC(=O)O)cc2)cc1	-	-	-	-	-	-	.
CC(C)N1C(=O)S/C(=C\c2ccc(-c3ccc(Cl)c(C(=O)O)c3)o2)C1=O	?	?	?	-	8.91µM	50.1µM	26.9
COc1ccc(-c2nc3cnc(Oc4cccc(Cl)c4)nc3n(CCC#N)c2=O)cc1	.	.	.	.	.	-	.
N#CCCn1c(=O)c(-c2cccs2)nc2cnc(OCc3ccccc3)nc21	.	.	.	.	.	-	.
O=C(NC1(O)C(=O)c2ccccc2C1=O)c1c(Cl)cccc1Cl	1.58µM	-[11.6 µM]	-	-	44.7µM	-	?	GALK confirm=23.7µM;Redox cycling=9.43µM;HEK293 viability=-
O=C(Nc1nnc(S(=O)(=O)N2CCCc3ccccc32)s1)c1ccccc1Cl	-	.	-	-	56µM	-	.	Pol kappa inh-2=?
O=c1[nH]c(Nc2ccccc2)cc2ccccc12	11.2µM	-	?	-	?	-	.	GALK confirm=42.1µM;Redox cycling=21.1µM;HEK293 viability=-
O=C(Cn1c(=O)oc2cc(S(=O)(=O)N3CCCCCC3)ccc21)Nc1ccc(F)cc1F	?	.	-	-	.	-	.
CCc1ccc(NS(=O)(=O)c2ccc3[nH]cc(C(=O)NC4CCCC4)c(=O)c3c2)cc1	89µM	.	-	50µM	?	?	.	Pol kappa inh-2=?
